{
  "source": "PubChem BioAssay (NCI)",
  "note": "Compounds without any hit were thinned out: in the full panel of roughly 83,000, 20% have a hit.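 The endpoint reported here, percent growth, reads 100 for growth as untreated, 0 for no net growth and -100 for all cells dead.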 Activity calls are given as the source filed them. Rule for the calls: active = growth percent below 10; inactive = the rest.",
  "data": [
    {"tested_on": "HL-60(TB) leukemia", "assay": "NCI-60 one-dose screen, 48 h (100 = growth as untreated, 0 = no growth, -100 = all killed)", "details": "10 µM unless noted", "values": [
      {"smiles": "O=C(c1ccc(Cl)cc1Cl)N1CCOCC1", "growth": "105% (inactive)"},
      {"smiles": "COc1ccc(-c2ccccc2)cc1C(=O)c1ccc(-c2ccccc2)cc1", "growth": "71.4% (inactive)"},
      {"smiles": "COc1cc(C(=O)C[n+]2ccccc2)ccc1OC(C)=O", "growth": "101% (inactive)"},
      {"smiles": "COc1cccc(-c2cc(-c3cccs3)c(C#N)c(=O)[nH]2)c1", "growth": "102% (inactive)"},
      {"smiles": "COc1ccc(Oc2ccccc2NC(=O)CNC(=O)c2cccc3ccccc23)cc1", "growth": "-22.8% [5 µM] (active)"},
      {"smiles": "CN(Cc1cc(Cl)cc(Cl)c1O)Cc1cc(Cl)cc(Cl)c1O", "growth": "53.1% (inactive)"},
      {"smiles": "CC[C@]12CN3CCc4c([nH]c5ccccc45)[C@@](C(=O)OC)(c4cc5c(cc4OC)N(C)[C@H]4[C@@](O)(C(=O)OC)[C@H](OC(C)=O)[C@]6(CC)C=CCN7CC[C@]54[C@@H]76)CC(C3)[C@H]1O2", "note": "(stereo not given in full)", "growth": "-1.28% (active)"},
      {"smiles": "CCS(=O)(=O)CCCl", "growth": "99.8% (inactive)"},
      {"smiles": "COc1cc(CN(CCC(O)N2CCCC2=O)Cc2ccc3c(c2)OCO3)cc(OC)c1OC", "note": "(stereo not given)", "growth": "90.6% (inactive)"},
      {"smiles": "COc1cc2c(cc1OCCCN1CCN(CCCOc3cc4c(cc3OC)C(=O)N3C[C@H](F)C[C@H]3C=N4)CC1)N=C[C@@H]1C[C@@H](F)CN1C2=O", "growth": "-28.8% (active)"},
      {"smiles": "CC(=O)N1N=C(C2C(=O)N(C)C(=O)N(C)C2=O)CC1c1ccccc1C(=O)O", "note": "(stereo not given)", "growth": "92.2% (inactive)"},
      {"smiles": "COc1cc2nc3c(=O)n(-c4ccc(C#N)cc4)cnn3c(=O)c2cc1OC", "growth": "92.1% (inactive)"},
      {"smiles": "O=C(Nc1ccc(Oc2ccc(Nc3nc4ccccc4s3)cc2)cc1)Nc1ccc(Cl)c(Cl)c1", "growth": "21.1% (inactive)"},
      {"smiles": "COc1ccc(S(=O)(=O)c2ccc(F)cc2)cc1", "growth": "105% (inactive)"},
      {"smiles": "COc1cc2nc(-c3ccc(C(F)(F)F)cc3)cc(OCCCN3CCC(O)CC3)c2cc1OC", "growth": "27.3% (inactive)"},
      {"smiles": "COc1cc(C(=O)/C=C/c2c[nH]c3ccccc23)cc(OC)c1OC", "growth": "-12% (active)"},
      {"smiles": "c1ccc(C(Nc2ccccn2)(c2ccccc2)c2ccccc2)cc1", "growth": "90.4% (inactive)"},
      {"smiles": "COc1ccccc1CNCCCN1C(=O)c2ccc3c4c(ccc(c24)C1=O)C(=O)N(CCCNCc1ccccc1OC)C3=O", "growth": "-67.5% (active)"},
      {"smiles": "CC(=O)OCC(=O)[C@@]1(O)CC[C@H]2[C@@H]3CCC4=CC(=O)CC[C@]4(C)[C@@]3(F)[C@@H](O)C[C@@]21C", "growth": "98.2% (inactive)"},
      {"smiles": "Nc1[nH]n2cc(-c3ccccc3)nc2c1N=Nc1ccc(S(N)(=O)=O)cc1", "growth": "27.9% (inactive)"},
      {"smiles": "COC(=O)c1ccc(NC(=O)CSc2nc3ccccc3c(=O)n2-c2ccccc2)cc1", "growth": "93.2% (inactive)"},
      {"smiles": "COc1ccc(-c2nc3sc4c(c3c(=O)[nH]2)CCCC4)c2ccccc12", "growth": "-24.7% (active)"},
      {"smiles": "ClCc1ccc(-c2ccc(Cn3cnc4c(Cl)nc(Cl)nc43)cc2)cc1", "growth": "-53.7% (active)"},
      {"smiles": "C[N+](C)=c1ccc2nc3c(cc(Nc4ccccc4)c4ccccc43)oc-2c1", "growth": "25.8% (inactive)"},
      {"smiles": "CCCc1c(C)nc2scc(-c3ccc(Cl)cc3)n2c1=O", "growth": "98% (inactive)"}
    ]}
  ]
}
